A selection: hits, their analogues and other compounds. The true share with any hit is near 7.9%.
LASV entry inh – inhibitors of Lassa virus binding or cell entry; Lassa virus pseudotype entry inhibition, cell reporter; Potency, µM (doses to about 37.9 µM), most hits filed as inhibitors; 300,000 tested, 1.2% active; AID 540256; calls by dose curve; tested in HEK293 cells; note: nearly all actives have a fitted effect of over 50% in size
HCV inhibitor – inhibitors of hepatitis C virus infection; Huh7.5.1 HCVcc-Cre infection, luciferase reporter, 44 h; Potency, µM (highest dose often 41.8 µM), hits mostly inhibitors; 340,000 tested, 3.4% active; active = well fitted inhibition curve with a large enough effect; inconclusive = small, poorly fitted or top-dose-only effect, or another doubt; inactive = no such curve, though single readings can be large or run the other way
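Cells (1,000/well) were plated 4 h before compound, then infected with HCVcc-Cre virus (~0.5 moi). After 44 h further culture, infection was read as luciferase luminescence following a 15 min substrate incubation at room temperature.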
FMDV inh – blocks foot and mouth disease virus. Potency, µM (highest dose often 57.9 µM), usual class: inhibitors. 410,000 tested, 1.2% active. FMDV antiviral cell-based qHTS; calls by dose curve; tested in HEK293T cells; note: read-out not given here; nearly all actives have a fitted effect of over 45% in size
Marburg entry inh – Marburg virus entry inhibition; Marburg virus pseudotyped entry inhibition, cell reporter; Potency, µM (top dose mostly 37.8 µM), most hits filed as inhibitors; 300,000 tested, 1.8% active; calls by dose curve; tested in HEK293 cells
HCMV inh – inhibitors of human cytomegalovirus | 410,000 tested, 4.5% active | HFF cells, HCMV-luciferase reporter, 72 h; active compounds read low | activity change, negative = inhibition, % at 57.5 µM | AID 1259415; in the data active = activity change below about -60%; inconclusive = no clear call, values can overlap the other calls; inactive = above about -39%
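Human foreskin fibroblasts infected with luciferase-reporter HCMV at MOI 1 PFU/cell, compounds at two doses. Luciferase measured 72 h post infection; normalized to buffer-only basal and Salinomycin (10uM) controls.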
Of the large screens only hits and unclear results are named; the others gave an inactive call.

O=C(Nc1cccc(C(=O)O)c1)/C(=C\c1ccc(F)cc1)NC(=O)c1ccco1	none (no result: LASV entry inh)
COc1ccc(CNC(=O)c2cccc(S(=O)(=O)N3CCN(c4ccc(F)cc4)CC3)c2)cc1	LASV entry inh inconclusive, HCV inhibitor 7.08µM, Marburg entry inh inconclusive, HCMV inh inconclusive
CN(N=O)c1cc(O)ccc1O	LASV entry inh 16µM, Marburg entry inh inconclusive (no result: HCV inhibitor, FMDV inh, HCMV inh)
CC(C)c1ccc(C(=O)CC2(O)C(=O)N(CCc3ccccc3)c3ccc(Cl)cc32)cc1 (stereo not drawn)	LASV entry inh inconclusive, Marburg entry inh inconclusive, HCMV inh -105 (no result: HCV inhibitor)
COc1cc(C)c(CN2CCC3(CCC(CNC(=O)c4ccnn4C)O3)CC2)cc1C (stereo not drawn)	none (no result: LASV entry inh, HCV inhibitor, Marburg entry inh, HCMV inh)
COCc1ccc(CN2CCOc3c(O)cc(-c4cc(C)c5ccc(F)cc5n4)cc3C2)o1	none (no result: LASV entry inh, HCV inhibitor, Marburg entry inh, HCMV inh)
COc1ccc(/C=N/Nc2cc(N(C)C)nc(N(C)C)n2)cc1	LASV entry inh inconclusive, HCV inhibitor inconclusive, FMDV inh inconclusive, Marburg entry inh 4.47µM
CCN1CCN(c2ccc(S(=O)(=O)N3CCCCC3)cc2NC(=O)c2cc3ccccc3o2)CC1	HCV inhibitor inconclusive, Marburg entry inh inconclusive
CNC(=O)COC(=O)c1ccc(NC(=O)CC#N)cc1	LASV entry inh inconclusive, HCMV inh -101.2
Fc1ccccc1-n1ncc2c1ncn1nc(Cc3ccccc3)nc21	Marburg entry inh inconclusive (no result: HCV inhibitor)
Cc1ccccc1C(=O)Nc1ccc2c(C#N)c3nc4ccccc4nc3n2c1	FMDV inh inconclusive, HCMV inh -65
O=C(Nc1ccc(Oc2cccc(C(F)(F)F)c2)nc1)c1ccccc1	LASV entry inh inconclusive, HCV inhibitor inconclusive, FMDV inh inconclusive, Marburg entry inh inconclusive
COc1ccc(-c2csc3ncnc(N4CCN(S(=O)(=O)c5ccc(Cl)s5)CC4)c23)cc1	LASV entry inh inconclusive, HCV inhibitor 10µM, Marburg entry inh inconclusive, HCMV inh -66
CCOCc1cc(=O)[nH]c(SC)n1	HCMV inh -60 (no result: LASV entry inh, Marburg entry inh)
CC1=C/C(=C\C=C(C#N)C#N)N(C)c2ccccc21	HCMV inh -81
CCN1CCN(c2cc3c(cc2F)c(=O)c(S(=O)(=O)c2ccc(OC)cc2)cn3CC)CC1	none (no result: HCV inhibitor, Marburg entry inh)
COc1ccc(N(CC(=O)Nc2ccccc2OC)S(=O)(=O)c2ccc(NC(C)=O)cc2)cc1	LASV entry inh 3.2µM, HCV inhibitor inconclusive, Marburg entry inh inconclusive, HCMV inh inconclusive
CN(Cc1nc(Cc2ccccc2F)no1)Cc1cccc2ncccc12	LASV entry inh inconclusive, HCV inhibitor 11.2µM, FMDV inh 15.8µM, HCMV inh -84.7
C=CCN1C(=O)C(O)(CC(=O)c2ccco2)c2cc(Br)ccc21 (stereo not drawn)	HCMV inh -82 (no result: LASV entry inh, Marburg entry inh)
COP(=O)(OC)C(NC(=O)Nc1ccccc1)c1ccccc1 (stereo not drawn)	none (no result: LASV entry inh, Marburg entry inh)
CCCC[C@]12Cc3cc(C#N)ccc3[C@H](O1)c1c(cc(C)n(-c3ccccc3)c1=O)O2	none (no result: LASV entry inh, HCV inhibitor, FMDV inh, HCMV inh)
COc1ccc(C2C(C#N)=C(N)OC3=C2C(=O)CC(C)(C)C3)cc1OC (stereo not drawn)	LASV entry inh inconclusive, HCMV inh inconclusive
O=[N+]([O-])c1cnn(-c2nc(-c3ccccc3)cc(C(F)(F)F)n2)c1	HCV inhibitor inconclusive, Marburg entry inh inconclusive, HCMV inh -76
Cc1ccc(S(=O)(=O)N2[C@H](c3ccccc3)CC(=O)[C@@H]3CN(S(=O)(=O)c4ccccc4)[C@H](c4ccccc4)C[C@@H]32)cc1	none (no result: LASV entry inh, HCV inhibitor, Marburg entry inh)
CCOc1ccccc1NC(=S)NC(=O)C1CC1	LASV entry inh inconclusive, HCMV inh -64
COc1ccc(Cn2ccnc2SCC(=O)Nc2ccc(F)cc2F)cc1	none (no result: LASV entry inh, HCV inhibitor, Marburg entry inh)
Cc1ccc(C(=O)[C@H]2[C@H](c3cccs3)NC(=O)N[C@]2(O)C(F)(F)F)cc1	none (no result: LASV entry inh, HCV inhibitor, FMDV inh, HCMV inh)
CCc1ccc(/C=C2/Sc3ccccc3N(CC(=O)NCCCN3CCOCC3)C2=O)cc1	HCV inhibitor inconclusive, HCMV inh -60 (no result: LASV entry inh, Marburg entry inh)
O=c1[nH]c(=S)[nH]cc1Oc1ccc(Cl)cc1Cl	HCMV inh -97 (no result: LASV entry inh, Marburg entry inh)
CCCOC(=O)c1ccc(Oc2cn[nH]c2-c2ccc(O)cc2O)cc1	HCV inhibitor 8.9µM, FMDV inh inconclusive, HCMV inh inconclusive (no result: LASV entry inh, Marburg entry inh)
Cc1nc(SCC(=O)NCC2COc3ccccc3O2)c2c(C)c(C)sc2n1 (stereo not drawn)	FMDV inh inconclusive
Cc1ccc([C@@H]2CC(=O)[C@@H]3CN(S(=O)(=O)c4ccccc4C)[C@H](c4ccc(Cl)cc4)C[C@@H]3N2S(=O)(=O)c2ccc(C)cc2)cc1	FMDV inh inconclusive, HCMV inh -94 (no result: LASV entry inh, HCV inhibitor, Marburg entry inh)
CSc1ccc(/C=C/c2ccc3cccc(O)c3n2)cc1	LASV entry inh inconclusive, HCV inhibitor inconclusive, Marburg entry inh 2.5µM, HCMV inh -66
Cc1ccc(S(=O)(=O)N2C[C@H]3C(=O)C[C@@H](c4ccc(Cl)cc4)N(S(=O)(=O)c4ccccc4C)[C@H]3C[C@H]2c2ccc(Cl)cc2)cc1	none (no result: LASV entry inh, HCV inhibitor, Marburg entry inh)
Cc1sc2ncnc(N3CCN(S(=O)(=O)c4ccc(Br)cc4)CC3)c2c1C	FMDV inh inconclusive (no result: HCV inhibitor)
O=C(CN1C(=O)/C(=C\c2ccccc2Cl)Sc2ccccc21)NCCCN1CCOCC1	HCV inhibitor inconclusive (no result: LASV entry inh, Marburg entry inh)
CCOc1ccccc1NC(=O)Nc1ccc2c(c1)CCC2	HCV inhibitor 13µM (no result: LASV entry inh, Marburg entry inh)
O=C(NCc1ccccn1)c1cc(-c2ccc(-c3ccccc3)cc2)nc2ccccc12	HCV inhibitor inconclusive, HCMV inh -94 (no result: LASV entry inh)
CCN(CC(=O)Nc1ccc(OC)cc1)CC(=O)Nc1cccc(S(=O)(=O)N2CCOCC2)c1	none (no result: LASV entry inh, HCV inhibitor, Marburg entry inh)
CCOc1cc(CNCCc2c[nH]c3ccccc23)cc(Cl)c1OCC(N)=O	HCV inhibitor inconclusive (no result: LASV entry inh, Marburg entry inh)
COc1cc(CNCCc2c[nH]c3ccccc23)ccc1OCc1ccc(F)cc1	HCV inhibitor 13µM, Marburg entry inh inconclusive
CCc1ccc(-c2cc(C(=O)N3N=C(C(F)F)CC3(O)C(F)F)c3ccccc3n2)cc1 (stereo not drawn)	HCV inhibitor inconclusive, Marburg entry inh inconclusive, HCMV inh -87
COc1ccc(CCn2c(=N)c(C(=O)NCc3ccco3)cc3c(=O)n4ccccc4nc32)cc1OC	HCV inhibitor inconclusive, HCMV inh -95 (no result: LASV entry inh, Marburg entry inh)
COCCN(Cc1ccccc1)C(=S)Nc1ccc(OC(F)F)cc1	LASV entry inh 16µM, Marburg entry inh inconclusive, HCMV inh inconclusive
COc1cccc2c1[C@H](C=Cc1ccccc1)[C@@H]([C@H](O)CO)OC2	none (no result: HCV inhibitor, FMDV inh, HCMV inh)
O=C(c1cnccn1)N1CCC2(CC1)CCN(c1ncccn1)CC2	none (no result: LASV entry inh, HCV inhibitor, Marburg entry inh, HCMV inh)
CC(C)[C@@H](OCc1ccccc1)[C@H](C)/C=N/OC[C@@H](C)[C@H](OCc1ccccc1)C(C)C	none (no result: LASV entry inh, HCV inhibitor, FMDV inh, HCMV inh)
Cc1cccc(N2CCN(C(=O)c3ccc4nccnc4c3)CC2C)c1 (stereo not drawn)	none
CC(=O)N1CCN(C(=O)c2sc3ncnc(NCC4CCCO4)c3c2C)CC1 (stereo not drawn)	none (no result: LASV entry inh, HCV inhibitor, Marburg entry inh, HCMV inh)
c1ccc(Nc2nc(N3CCNCC3)nc(N3CCOCC3)n2)cc1	LASV entry inh 8.91µM, Marburg entry inh 11.2µM
O=C(NCc1ccco1)c1ccc2c(c1)N(Cc1c(F)cccc1Cl)C(=O)c1ccccc1S2	LASV entry inh inconclusive, Marburg entry inh inconclusive (no result: HCV inhibitor)
O=C(NCc1cccnc1)/C(=C/c1ccc(-c2ccc(Cl)cc2)o1)S(=O)(=O)c1ccccc1	LASV entry inh 18.3µM, HCV inhibitor 7.94µM, FMDV inh 3.55µM, Marburg entry inh inconclusive (no result: HCMV inh)
Cc1ccc(S(=O)(=O)N2[C@H](c3cccc(Cl)c3)CC(=O)[C@@H]3CN(S(=O)(=O)c4ccccc4C)[C@H](c4ccc(Cl)cc4)C[C@@H]32)cc1	FMDV inh inconclusive, HCMV inh -83 (no result: LASV entry inh, HCV inhibitor, Marburg entry inh)

Source: PubChem
